Results as given in PubChem BioAssay AID1851 (National Center for Advancing Translational Sciences (NCATS), 2009).
In all, about 16,000 compounds went through this assay and about 4,000 (25%) were called active. About 26% were inconclusive and are not listed. Calls follow the shape of the dose curve; as a rule, active = well fitted curve in the direction sought with a large enough effect; inconclusive = small, poorly fitted or top-dose-only effect, or effect the other way; inactive = no such curve, though single readings can be large or run the other way. Only a sample is shown.

Target: Cytochrome P450 2C9 (Homo sapiens) (UniProt P11712)
Sequence (P11712 whole entry, looked up): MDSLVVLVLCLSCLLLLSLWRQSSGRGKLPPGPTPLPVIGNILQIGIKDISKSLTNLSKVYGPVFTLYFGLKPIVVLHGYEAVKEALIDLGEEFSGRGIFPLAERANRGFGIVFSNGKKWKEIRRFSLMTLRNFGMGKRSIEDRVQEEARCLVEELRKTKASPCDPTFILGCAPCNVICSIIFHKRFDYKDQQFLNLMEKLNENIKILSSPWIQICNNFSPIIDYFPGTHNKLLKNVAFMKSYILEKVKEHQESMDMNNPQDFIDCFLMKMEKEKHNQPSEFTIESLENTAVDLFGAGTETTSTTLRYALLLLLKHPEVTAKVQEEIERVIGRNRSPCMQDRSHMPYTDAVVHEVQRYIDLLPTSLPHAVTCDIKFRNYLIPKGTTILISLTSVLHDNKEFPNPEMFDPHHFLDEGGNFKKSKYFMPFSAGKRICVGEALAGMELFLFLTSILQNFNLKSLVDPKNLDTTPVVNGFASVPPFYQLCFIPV
Assay: Cytochrome panel assay with activity outcomes
Conditions: recombinant CYP, pro-luciferin dealkylation, luminescence, p450-cyp2c9; series mostly up to 57.1 µM; activity, negative = inhibition: at the top concentration
% is scaled to controls: 0 for no effect and ±100 for the full control effect.

activity, negative = inhibition, inactive:
CC(C)(C)CNC(CO)C12CC3CC(CC(C3)C1)C2 (stereo not drawn) -9.91%
Cc1nnc(S(=O)(=O)c2ccc(N=Nc3c(N)nc(N)nc3N)cc2)s1 -2.75% [at 11.4 µM]
CCOC(=O)/C(C#N)=C1/C=CN(C)C=N1 -14.9%
O=C(CCNC(=O)Cn1ccc2ccccc2c1=O)NCCCN1CCN(c2ccc(F)cc2)CC1 -10.9%
O=C1S/C(=C/c2ccc(N3CCOCC3)o2)C(=O)N1Cc1ccc(F)cc1 -19.5%
C[C@@H]1O[C@@H](n2cc(F)c(=O)[nH]c2=O)[C@H](O)[C@@H]1O 25.7%
O=C(Nc1ccccc1)N1CC[C@@]2(CCCN(C(=O)c3cc(C(F)(F)F)cc(C(F)(F)F)c3)C2)C1 0.313%
O=C1NCCCC1C(=O)Nc1ccccc1C(F)(F)F (stereo not drawn) -18.4%
O=C(CC1CCCC1)Nc1ccc2c(c1)CCC2 -31%
CC(C)CN1CC2(CCN(C(=O)c3cccc(F)c3)CC2)C1 14.7%
O=C(CSc1ccc(Cl)cc1)Nc1ccc(N2CCN(c3ccccc3)CC2)c(F)c1 5.76%
CO[C@@H]1COC(=O)C/C=C\[C@H](C)COC(=O)[C@H](Cc2ccccc2)NC(=O)C/C=C\[C@H]1C -22.5% [at 11.4 µM]
Cn1c(SCc2nc3ccccc3n2CCO)nc2ccccc21 -20.4%
Cc1ccc(CS(=O)(=O)CCC(=O)NCCCOC(C)C)cc1 -10.3%
O=C(O)Cn1c(-c2ccccc2)nc2ccccc21 -9.81%
CC(C)C(NC(=O)C1CCCCC1)C(=O)NC1CCN(Cc2ccccc2)CC1 (stereo not drawn) 7.86%
O=C(O)C[C@H](S)C(=O)O 10.9% [at 11.4 µM]
CO[C@H]1[C@H](O[C@H]2O[C@@H](C)[C@@H](O[C@@H]3C[C@](C)(O)[C@H](OC(=O)CC(C)C)[C@H](C)O3)[C@@H](N(C)C)[C@@H]2O)[C@@H](CC=O)C[C@@H](C)[C@@H](O)/C=C\C=C/C[C@@H](C)OC(=O)C[C@H]1OC(C)=O 9.52% [at 25.6 µM]
CCC(=O)Nc1ccc(NC(=O)CSc2nnnn2-c2cccnc2)cc1C -19.7%
C[N+]1(NCC[N@@+]2(C)CCc3ccccc3C2)CCCCC1 5.5% [at 11.4 µM]
COCCNc1ccnc(-c2c(C)noc2C)n1 17.7% [at 2.29 µM]
COC(=O)c1scc(C)c1NC(=O)Cc1ccccc1 -15.4%
CS(=O)(=O)Nc1cccc(-c2nc(Nc3ccc(F)cc3)c3ccccc3n2)c1 -24.2% [at 2.29 µM]
COc1ccccc1CN1CC[C@@]2(CCCN(S(=O)(=O)c3ccccc3)C2)C1 -6.93%
CN(C)Cc1ccccc1-c1ccc2ncnc(N(C)Cc3ccco3)c2c1 -5.32% [at 2.29 µM]
CCOc1ccc(N=C2NC(=O)C(CC(=O)O)S2)cc1 (stereo not drawn) -15.7%
COc1ccc(N(C)S(=O)(=O)c2ccc3c(c2)CCC(=O)N3)cc1 8.61%
O=C1[C@@H]2[C@H]3[C@H](O)[C@H](O)C/C(=N/OC[C@@H](O)COCc4ccco4)[C@H]3CC[C@H]2C(=O)N1c1ccc(F)cc1F -12.6% [at 11.4 µM]
O=C(N/N=C/c1ccco1)/C(=C/c1cccc([N+](=O)[O-])c1)NC(=O)c1ccccc1 -23.4%
OCCCN=C1CCCCC1 -11% [at 11.4 µM]
CN1CCc2c(c3ccccc3n2C)C1 -11.6%
O=C(O)Cn1ccnc1[N+](=O)[O-] 9.22% [at 11.4 µM]
O=C(O)CC1(C(=O)O)CCCCC1 -2.68% [at 11.4 µM]
CCNC(=S)NNC(=O)Cc1ccccc1 -11.7%
C[C@@]12CC(=O)[C@@H]3[C@@H](CCC4=CC(=O)CC[C@]43C)[C@@H]1CC=C2CC(=O)O 4.34% [at 11.4 µM]
O=C(O)c1cc(=O)c2c(OCC(O)COc3cccc4oc(C(=O)O)cc(=O)c34)cccc2o1 10.9% [at 25.6 µM]
O=C(O)c1ccc(C(=O)Nc2cccc3ccccc23)c(C(=O)O)c1 -2.72% [at 11.4 µM]
C[C@@H](N)C(=O)O -3.47%
N#Cc1cccc(NC(=O)N2CC[C@@]3(CCCNC3)C2)c1 -22.5%
Cc1cccc(NC(=O)Cn2cccc2)c1 -26.4%
C[C@H](NC[C@H](O)CP(=O)(O)CC1CCCCC1)c1ccc(Cl)c(Cl)c1 5.16%

AC50, active:
O=C(c1cnccn1)N1CCC2(CCCN(c3cccc(-c4ccccc4)c3)C2)CC1 20 µM
C[C@H](Cc1ccc(O)c(O)c1)[C@@H](C)Cc1ccc(O)c(O)c1 12.6 µM
COC(=O)c1[nH]c2ccc(Br)cc2c1NC(=O)CN1CCCc2ccccc21 0.891 µM
O=C(Nc1ccc(-n2nncc2-c2ccco2)cc1)c1cc2ccccc2oc1=O 2.24 µM
CS(=O)(=O)N1CCN(c2ccc(C(=O)NC3C4CC5CC(C4)CC3C5)cc2[N+](=O)[O-])CC1 (stereo not drawn) 12.6 µM
COC(=O)/C=C\c1cc(O)ccc1O 7.94 µM
Cc1ccc(/C=C2\SC(=S)N(CCCC(=O)Nc3ccccn3)C2=O)cc1 5.01 µM
Cn1cccc1C(=O)N1CCC2(CCCN(Cc3ccncc3)C2)CC1 1.58 µM
CC1Cc2ccccc2N1C(=O)Cn1c(=O)cc(O)c2ccccc21 (stereo not drawn) 14.1 µM
COC(=O)c1cc2n(n1)CCN(Cc1ccccc1F)C2=O 10 µM
COc1ccc(/C=N/n2c(-c3cccs3)n[nH]c2=S)cc1 2.24 µM
NNC(=O)CNC(c1ccccc1)c1cc(Br)ccc1NC(=O)c1ccccc1Br (stereo not drawn) 3.16 µM
CC1(O)c2ccccc2C(=O)N1CCc1ccccc1F (stereo not drawn) 15.8 µM
COc1cc(N=c2ssnc2Cl)cc(OC)c1OC 6.31 µM
COC(=O)C(Cc1ccc(OC(=O)c2ccc(Cl)cc2)cc1)N1Cc2ccccc2C1=O (stereo not drawn) 3.16 µM
COc1ccc(/C=C(/C(=O)Nc2ccccc2C(=O)NC(C)C)c2ccccc2)cc1 10 µM
COc1ccc(CC(=O)NC(=S)Nc2ccc(S(=O)(=O)NC(C)(C)C)cc2)cc1 8.91 µM
CSc1nc2ccccc2cc1/C=C(\C#N)c1ccccc1 3.98 µM
O=S(=O)(NCc1cn2ccsc2n1)c1ccc(Oc2ccccc2)cc1 7.08 µM
Cc1ccc(C)c(OCCCC(C)(C)C(=O)O)c1 6.31 µM
Cc1ccc(S(=O)(=O)CCC(=O)Nc2nc3c(s2)CCCC3)cc1 1.12 µM

AC50, inactive:
CN1CCN(c2ncc3nc(-c4ccc(Cl)cc4)c(=O)n(Cc4cccs4)c3n2)CC1
